Most compounds without a hit are left out; they make up all but 21% or so of the library.
Pf growth 96h = P. falciparum growth inhibition at 96 hour, primary screen for plastid delayed-death inhibitors; 320,000 tested, 6.9% active; P. falciparum luciferase reporter growth, 96 h; AID 504834; Potency, µM (titrated, usually from 28.7 µM), inactives show at the highest dose activity change, negative = inhibition, most hits filed as inhibitors; note: potency is the fitted concentration of half-maximal effect; % is set by controls: 0 for no effect and ±100 for the full control effect
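Compounds incubated with erythrocytes infected by luciferase-expressing P. falciparum (2% hematocrit, 0.05% parasitemia final) for 96 hours, 37 C in 5% CO2. Growth inhibition scored as decreased luciferase luminescence.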
Shiga inhibitor = inhibitors of Shiga toxin in Vero cells; Vero cells, Shiga toxin protein synthesis inhibition reporter; inhibition, % at 38.7 µM; 290,000 tested, 9.2% active; in the data active = inhibition mostly above about 28%, no sharp cut-off; inactive = mostly below about 43%; note: 0% is about no effect
AMA1 RON2 block = inhibitors of Plasmodium falciparum AMA1-RON2 interaction; AlphaScreen AMA1-biotinylated RON2 peptide binding; Potency, µM (series often up to 58.2 µM), without a hit: top-dose activity change, negative = inhibition, hits mostly inhibitors; 360,000 tested, 0.2% active; AID 720542;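 note: potency is the fitted concentration of half-maximal effect; 0% = vehicle wells and -100% = peptide control; nearly all actives have a fitted effect of over 45% in size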
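AMA1 (3D7) with his tag at 25 nM final met compounds first, then biotinylated RON2 peptide at 25 nM; detection used donor plus acceptor beads, 10 µg/mL apiece, read by AlphaScreen after 30 min at room temperature.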
HCV inh = HCV inhibition; Huh7.5.1 HCVcc-Cre infection, luciferase reporter, 44 h; 340,000 tested, 3.4% active; Potency, µM (top dose mostly 41.8 µM), without a hit: top-dose activity change, negative = inhibition, usual class: inhibitors; note: potency is the fitted concentration of half-maximal effect; % is set by controls: 0 for no effect and ±100 for the full control effect
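HCVcc-Cre virus at an moi near 0.5 was added right after compound to cells cultured 4 h from seeding (1,000 cells/well). Luciferase activity was determined 44 h later, 15 min after substrate addition at RT.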
CHX counter = counter-screen for Shiga toxin inhibitors: cycloheximide protein synthesis inhibition; cell reporter, cycloheximide protein synthesis inhibition counterscreen; max response, %; 300,000 tested, 12% active; AID 2314; in the data active = max response mostly above about 13%, no sharp cut-off; inactive = mostly below about 14%; note: read at 38.3 µM for the half of the compounds with a filed dose; 0% is about no effect
Pf growth 48h = P. falciparum growth inhibition at 48 hours (one generation); P. falciparum luciferase growth in erythrocytes, 48 h; Potency, µM (titrated, usually from 28.7 µM), for inactives: at the highest dose activity change, negative = inhibition, hits mostly inhibitors; 310,000 tested, 5.9% active; AID 504832; note: potency is the fitted concentration of half-maximal effect; % is set by controls: 0 for no effect and ±100 for the full control effect
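Compounds are pin-transferred into medium, infected erythrocytes (2% hematocrit, 0.1% parasitemia final) are added, and plates sit one parasite generation at 37 C in 5% CO2. Detection reagent is then added and luminescence measured.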
The depositor's hits bear a star; ? = inconclusive; / = not tested or not shown. Unless noted, calls come from the whole dose curve; as a rule, active = well fitted curve in the direction sought with a large enough effect; inconclusive = small, poorly fitted or top-dose-only effect, or another doubt; inactive = no such curve, though single readings can be large; an effect the other way counts as inactive or inconclusive.

SMILES | Pf growth 96h | Shiga inhibitor | AMA1 RON2 block | HCV inh | CHX counter | Pf growth 48h
CCn1ccnc1CNC(=O)c1ccc2oc(C(C)C)nc2c1 | 0% | -21 | 4% | 15% | 11 | 23%
O=C(CNC(c1ccccc1)c1ccccc1)Nc1ccccc1Br | ? | -5 | 7% | 0% | 4 | ?
COC(=O)N(NC(=O)C(O)(CCC(C)C)CCC(C)C)c1ccccc1 | ? | -8 | -6% | -3% | -1 | 18%
Clc1cccc(-c2nn3c(Cn4cnc5ccccc54)nnc3s2)c1 | 13% | -20 | -1% | -30% | -2 | 13µM*
CCn1c(=O)c2ccccc2n(CC(=O)NC2CCCCC2)c1=O | 121% | -2 | -14% | -6% | -4 | 1%
Cc1nn(C(C)C(=O)NCCc2ccco2)c(=O)c2nn(-c3ccccc3)c(C)c12 (configuration not stated) | ? | -7 | -4% | 16% | -9 | -1%
O=C(NCc1cccs1)c1csc(COCCO)n1 | / | / | -5% | / | / | /
CCn1cc(C(=O)NC(=S)Nc2ccccc2Br)cn1 | 44% | 41* | -2% | ? | 23* | 88%
Cc1ccc(S(=O)(=O)N2CCN(CC(=O)NC3CCCc4ccccc43)CC2)cc1C (configuration not stated) | / | -3 | -7% | 32µM* | 3 | ?
N#C/C(=C(/O)c1ccc([N+](=O)[O-])cc1)c1nc2ccccc2[nH]1 | 28% | 18 | 44% | 1% | -2 | 23%
CCc1cc(=O)oc2c(C)c(OC(C)C(=O)N3CCC[C@@H]3C(=O)O)ccc12 (some centres not stated) | 0% | 1 | 15% | -3% | -1 | -9%
Cc1ccc(NC(=S)NC(NC(=O)c2ccco2)C(Cl)(Cl)Cl)cc1 (configuration not stated) | / | 1 | -7% | ? | 7 | 4.7µM*
CCOC(=O)N=Nc1c2ccccc2c2nc3no[nH]c3nc12 | 19% | 27 | 7% | 0.56µM* | 5 | 1µM*
O=C(CCCc1c[nH]c2ccccc12)N[C@@H](Cc1c[nH]c2ccccc12)C(=O)O | 8.3µM* | 1 | 12% | -3% | 1 | 9.3µM*
COc1ccc(C(CCN2CCCCC2)c2c(OC)cc(OC)c3c(-c4ccccc4)cc(=O)oc23)cc1 (configuration not stated) | 9.3µM* | -17 | -3% | 2.8µM* | -12 | 10µM*
Cc1c(C(=O)Nc2ccc(Oc3ccccc3)cc2)sc2nc3n(c(=O)c12)CCC3 | 17µM* | -17 | -2% | 6.3µM* | -3 | 12µM*
NC(=O)c1ccc(-c2ccc(N3C(c4ccsc4)=Cc4ccc(F)cc4C3CC(=O)c3ccco3)cc2)cc1 (configuration not stated) | / | / | -15% | / | / | /
Cc1cn([C@H]2C[C@H](O)[C@@H](CCC(=O)NCCc3cccs3)O2)c(=O)[nH]c1=O | / | / | 8% | / | / | /
Cc1ccc(C)c(SCC(=O)NCC(c2ccco2)N2CCCCC2)c1 (configuration not stated) | ? | / | -9% | -13% | / | ?
Cc1ccc(OCC(O)Cn2c(=N)n(Cc3ccccc3)c3ccccc32)cc1 (configuration not stated) | 3.7µM* | -6 | -13% | ? | -4 | /
CSC1=NCCN1CCOc1ccccc1 | ? | -13 | 3% | -9% | 0 | -3%
CCn1cc(C(=O)O)c(=O)c2cc(F)c(N3CCNCC3)nc21 | 1.4µM* | / | -3% | -2% | / | 3.6µM*
O=C(NCCC1CCCC1)C1CCC(=O)N(CCCN2CCCC2=O)C1 (configuration not stated) | ? | -6 | 13% | 11% | -2 | -7%
COc1cc(Cl)ccc1OCc1cc(C(=O)N(C)C2CC(C)(C)NC(C)(C)C2)no1 | 31% | -3 | 0% | / | -2 | -4%
O=c1[nH]c(=S)[nH]c2c1C(c1ccc(Cl)cc1)OC(C1CCCCC1)C2 (configuration not stated) | / | / | 83% | / | / | /
O=C(CNC(=O)c1ccc(Cl)cc1)c1ccccc1 | / | / | 4% | 8% | / | /
CCn1cc(C(=O)O)c(=O)c2cc(F)c(N3CCN(S(=O)(=O)c4ccc(NC(=O)OC)cc4)CC3)cc21 | ? | -5 | 6% | 15% | -4 | 4.7µM*
CCc1nnc(SCC(=O)Nc2ccc(F)cc2)o1 | ? | -14 | 9% | 3% | -1 | 25%
CCCCn1c(N)c(N(CC(C)C)C(=O)c2cccs2)c(=O)[nH]c1=O | 0% | / | -4% | 10% | / | -11%

Screening data deposited in PubChem BioAssay by National Center for Advancing Translational Sciences (NCATS).
